# Bioassay records as filed in PubChem BioAssay.
# Only some compounds are listed: those with a hit (about 14% of all), similar ones and a draw of the others.
# HADH2 inhib: inhibitors of human HADH2 dehydrogenase. hit rate 3.4% among 73,000. Q99714. Potency, µM (doses to about 57.1 µM), without a hit: at the top dose activity change, negative = inhibition, actives largely listed as inhibitors. recombinant HADH2, NADH fluorescence, beta-hydroxybutyryl-CoA; also: potency is read from the fitted curve at half-maximal effect; % is scaled to controls: 0 for no effect and ±100 for the full control effect; nearly all actives have a fitted effect of over 60% in size
# Target sequence (Q99714 whole entry, looked up, one chain of several): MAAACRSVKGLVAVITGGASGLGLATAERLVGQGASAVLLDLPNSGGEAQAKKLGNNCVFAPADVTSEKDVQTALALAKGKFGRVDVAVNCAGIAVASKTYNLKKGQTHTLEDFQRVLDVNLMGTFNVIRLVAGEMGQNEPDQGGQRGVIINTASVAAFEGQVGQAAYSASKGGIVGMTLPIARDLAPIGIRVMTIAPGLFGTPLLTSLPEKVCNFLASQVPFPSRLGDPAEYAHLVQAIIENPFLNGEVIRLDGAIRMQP
#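 Activity measured as NADH fluorescence gain (360/450 nm), taken as the change between first and last reads of a 4-min kinetic run. Conditions: pH 9.0 Tris buffer, 20 nM E. coli-expressed His-tagged enzyme, 1 mM NAD+, 90 uM beta-hydroxybutyryl-CoA; 15-min compound preincubation.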
# HSD17B inhib: inhibitors of human HSD17B10 dehydrogenase. Q99714. recombinant HSD17B10, NADH fluorescence kinetic. Potency, µM (titrated, usually from 57.1 µM), inactives show top-dose activity change, negative = inhibition, actives largely listed as inhibitors. hit rate 7.6% among 75,000. AID 893;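 also: the protocol describes HADH2 (HSD17B10) and not the HSD17B4 of the title; potency is read from the fitted curve at half-maximal effect; % is scaled to controls: 0 for no effect and ±100 for the full control effect; nearly all actives have a fitted effect of over 70% in size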
#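 Activity followed as NADH fluorescence increase (ex 360, em 450 nm) every 30 seconds for 4 min, using final 90 uM beta-hydroxybutyryl CoA and 1 mM NAD+. Recombinant His-tagged enzyme, 20 nM, pH 9.0 Tris buffer, 15 min compound preincubation.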
# A350 autofl: compound fluoresces in the Alexa 350 spectral region; AID 590; Compound autofluorescence, 340/450 nm, Alexa 350 dye-equivalents; hits give high values; max dye-equivalent concentration, M; hit rate 11% among 59,000; in the data active = max dye-equivalent concentration above about 10 nM; inconclusive = mostly about 1.1 nM to 9.6 nM
# AID923: qHTS Assay for Allosteric/Competitive Inhibitors of Caspase-1: Spectroscopic Profiling in AFC Spectral Region. compound fluorescence, AFC spectral region (405/520 nm). Potency, µM (doses to about 57.5 µM), for the others: top-dose fluorescence increase, usual class: activators. hit rate 1.1% among 75,000. AID 923, 2007; also: potency is read from the fitted curve at half-maximal effect; 0% is about no effect
#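 Baseline compound fluorescence (AFC region, 405 nm ex/520 nm em) taken from the intercept of kinetic reads with 50 nM caspase-1 and 5 uM Ac-WEHD-AFC; normalized to an on-plate AFC standard curve; compounds titrated up to 57 uM.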
# CRE Fsk mod: CRE-bla signaling modulation under forskolin stimulation | hit rate 2.5% among 71,000 | CHO CRE-bla reporter (cAMP response element driving beta-lactamase), forskolin EC10, beta-lactamase ratio | Potency, µM (series often up to 38.2 µM), inactives show top-dose activity change, negative = inhibition, most hits filed as activators; active = well fitted activation curve with a large enough effect in the signal ratio, with a control signal flat, not every such curve was filed as active; inconclusive = small, poorly fitted or top-dose-only effect, or effect the other way, or a change in a side signal; the % refers to the signal ratio; also: potency is read from the fitted curve at half-maximal effect; % of control where 0% means no effect
#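 Reporter-gene assay: CHO cells with beta-lactamase behind cAMP responsive elements, co-treated with compound and EC10 NKH 477 for 3 hours at 37 degrees Celsius. Activity came from the 460/530 nm CCF4 emission ratio.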
# 4-MU autofl: compound fluoresces in the 4-MU spectral region. compound autofluorescence, 340/450 nm, 4-MU equivalents; hits give high values. max dye-equivalent concentration, M. hit rate 11% among 59,000. AID 589; in the data active = max dye-equivalent concentration above about 10 nM; inconclusive = mostly about 1.1 nM to 9.6 nM
#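 Compounds in 100 mM Tris, pH 8.0, incubated 15 min at room temperature, then fluorescence read at 340 nm excitation/450 nm emission. Signal converted to 4-MU dye-equivalent concentration using an on-plate six-point 4-MU standard curve.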
# * marks the source's active call; other numbers are inactive results; i = inactive; ? = inconclusive; / = no result given; [ ] = remark or other dose. Unless noted, calls follow the shape of the dose curve; as a rule, active = well fitted curve in the direction sought with a large enough effect; inconclusive = small, poorly fitted or top-dose-only effect, or another doubt; inactive = no such curve, though single readings can be large; an effect the other way counts as inactive or inconclusive.
SMILES,HADH2 inhib,HSD17B inhib,A350 autofl,AID923,CRE Fsk mod,4-MU autofl
CCN(CC)c1ccc(N=Cc2c(O)n(-c3ccccc3C)c(=O)[nH]c2=O)cc1,/,/,1.7e-06M*,/,/,1.6e-06M*
CCOc1ccccc1-n1c(O)c(C=Nc2ccc(N(CC)CC)cc2)c(=O)[nH]c1=O,/,/,i,/,/,i
O=C(Cn1ncc2c3ccccc3n(Cc3ccccc3F)c2c1=O)N1CCC2(CC1)OCCO2,-12%,3%,i,0%,?,i
O=S(=O)(O)c1cc(O)ccc1O,0.25µM*,?,i,1%[25.7 µM],-4%[17.1 µM],i
[O-]/[N+](=N\O)c1ccccc1,?,-6%,/,-1%,-14%,/
CN(C)c1ccc(N(C)C)cc1,3.2µM*,-6%,/,2%,5%,/
Cc1nc2cc(-c3cccc(F)c3)nn2c(C)c1CCC(=O)N1CCC2(CC1)OCCO2,-6%,32µM*,?,1%,0%,?
CN1CC[C@]2(C)c3cc(O)ccc3N(C)[C@@H]12,?,?,1.1e-08M*,4%[25.7 µM],?,1e-08M*
COc1cc2c3cc1Oc1c(OC)c(OC)cc4c1[C@@H](Cc1ccc(O)c(c1)Oc1ccc(cc1)C[C@@H]3N(C)CC2)N(C)CC4,5%,32µM*,i,-1%,-11%,i
CC(=O)[C@@H]1CC[C@@H]2[C@H]3CC[C@H]4C[C@@H](O)CC[C@]4(C)[C@@H]3C(=O)C[C@]21C,-6%,/,i,/,-3%,i
NC[C@@H](O)CSP(=O)(O)O,6%[11.4 µM],10%[11.4 µM],i,4%[11.5 µM],-5%[7.6 µM],i
CN1C2CCC1CC(OC(=O)CCN1CCCC1)C2 (configuration not stated),4%,15%,6.7e-08M*,-2%,?,5.8e-08M*
Cc1nc2c(-c3ccccc3)c(C)nn2c(C)c1CCC(=O)N1CCC2(CC1)OCCO2,-3%,3%,i,1%,9%,i
CC(Cc1ccccc1)[n+]1cc(/N=C(\N)[O-])on1 (configuration not stated),4%,-16%,1.4e-08M*,1%,-2%,1.3e-08M*
COc1cc2c3cc1Oc1c(O)c(OC)cc4c1[C@@H](Cc1ccc(cc1)Oc1cc(ccc1O)C[C@H]3N(C)CC2)N(C)CC4,-9%[11.4 µM],0%[11.4 µM],i,1%[11.5 µM],-6%[7.6 µM],i
O=C(Cc1ccccc1)N1CCN(C/C=C/c2ccccc2)CC1,4%,4%,i,2%,?,i
Cc1nc2c(c(C)nn2-c2ccccc2)c(C)c1CCC(=O)N1CCC2(CC1)OCCO2,?,25µM*,/,0%,/,/
COc1ccc(CC[n+]2cc(/N=C(\C)[O-])on2)cc1OC,-9%,12%,i,-2%,1%,i
COc1cc(C2c3cc4c(cc3C(OC(C)=O)[C@H]3COC(=O)C23)OCO4)cc(OC)c1OC (some centres not stated),/,-5%,/,-2%,/,/
Oc1cc2c(cc1O)[C@H]1c3ccccc3CN[C@H]1CC2,0.063µM*,1µM*,/,-4%,?,/
CN1CCN(C(=O)COc2ccc3ccccc3c2Br)CC1,-26%,-19%,4e-08M*,14%,2.5µM*,3.8e-08M*
CN(C)CCCc1c[nH]c2ccccc12,6%[11.4 µM],12%[11.4 µM],i,0%[11.5 µM],-6%[7.6 µM],i
Cc1ccc(OP(=O)(Oc2ccc(C)cc2)N2C=Cc3ccccc3[C@H]2C#N)cc1,-3%[11.4 µM],7%[11.4 µM],i,0%[11.5 µM],2%[7.6 µM],i
C[C@]1(O)CC[C@H]2[C@@H]3[C@@H](O)CC4=CC(=O)CC[C@@]4(C)[C@H]3CC[C@]21C,4%[11.4 µM],2%[11.4 µM],i,1%[11.5 µM],?,i
O=C(Cn1ncc2c3ccccc3n(Cc3ccccc3)c2c1=O)N1CCC2(CC1)OCCO2,-19%,20µM*,i,0%,15%,i
CCCCn1c(O)c(C(C)=NCCc2ccccc2)c(=O)[nH]c1=O,-5%,-14%,1e-08M*,0%,?,?
N[C@H](Cc1ccc(N(CCCl)CCCl)cc1)C(=O)O,-1%,-7%,i,-2%,13%,i
Oc1cc2c(cc1O)[C@H]1c3ccccc3CN[C@@H]1CC2,0.63µM*,3.2µM*,1.1e-08M*,-6%,-9%,1.1e-08M*
CC1=C2[C@@H]3OC(=O)[C@H](C)[C@H]3CC[C@@]2(C)C=CC1=O,0%,/,i,/,-4%,i
